“And” between values parts separate entries of the source, which are not always exact repeats. Identical values can stand only once. Inconclusive results are not listed. The source made the active and inactive calls. Calls come from the whole dose curve; as a rule, active = well fitted curve in the direction sought with a large enough effect in the repeat runs; inconclusive = weak or mixed curves; inactive = no such curve, though single readings can be large; an effect the other way counts as inactive or inconclusive.
How the values were obtained:
[1] = qHTS RealTime-Glo MT Cell Viability Assay in HEK293 cells - 40 hour (AID 1224874); conditions: RealTime-Glo luminescence; max response: hits give low values; note: nearly all actives have a fitted effect of over 50% in size
How it was run: (§1)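 Tox21 screen in HEK293 using RealTime-Glo MT chemistry, with cells and reagent co-dispensed. Luminescence proportional to viable cell number was captured at intervals during 40 h compound exposure at 37 C.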

[2] = A CellTox Green Cytotoxicity Assay to monitor cytotoxicity in HEK293 cells - 24 hour (AID 1224875); note: series mostly up to about 77 µM; nearly all actives have a fitted effect of over 45% in size
How it was run: (§2)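 Seeding of HEK293 cells together with cytotoxicity dye preceded a 5 h incubation at 37 C/5% CO2. Test compounds in DMSO were then added and fluorescence monitored across 40 h.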

[3] = A CellTox Green Cytotoxicity Assay to monitor cytotoxicity in HepG2 cells - 16 hour (AID 1224876); note: nearly all actives have a fitted effect of over 45% in size
How it was run: (§3)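 Nonlytic assay: viable cells exclude the dye, so fluorescence scales with cell death. HepG2 at 600 cells/well, compounds added after 5 h, signal read across 40 h.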

[4] = qHTS RealTime-Glo MT Cell Viability Assay in HepG2 cells - 32 hour (AID 1224877); note: nearly all actives have a fitted effect of over 55% in size
How it was run: (§4)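 Compound treatment began 5 h after plating HepG2 cells (600/well) with NanoLuc luciferase and prosubstrate. Plates stayed at 37 C for 40 h; luminescence was captured at six time points, 0 h through 40 h.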

[5] = A CellTox Green Cytotoxicity Assay to monitor cytotoxicity in HepG2 cells - 24 hour (AID 1224878); note: nearly all actives have a fitted effect of over 45% in size
How it was run: as §3

[6] = A CellTox Green Cytotoxicity Assay to monitor cytotoxicity in HepG2 cells - 40 hour (AID 1224879); note: nearly all actives have a fitted effect of over 40% in size
How it was run: as §3

[7] = A CellTox Green Cytotoxicity Assay to monitor cytotoxicity in HEK293 cells - 32 hour (AID 1224881); note: nearly all actives have a fitted effect of over 40% in size
How it was run: as §2

[8] = A CellTox Green Cytotoxicity Assay to monitor cytotoxicity in HepG2 cells - 0 hour (AID 1224882); note: nearly all actives have a fitted effect of over 35% in size
How it was run: as §3

[9] = A CellTox Green Cytotoxicity Assay to monitor cytotoxicity in HepG2 cells - 32 hour (AID 1224883); note: nearly all actives have a fitted effect of over 50% in size
How it was run: as §3

[10] = A CellTox Green Cytotoxicity Assay to monitor cytotoxicity in HEK293 cells - 8 hour (AID 1224884); note: nearly all actives have a fitted effect of over 35% in size
How it was run: as §2

[11] = qHTS RealTime-Glo MT Cell Viability Assay in HEK293 cells - 24 hour (AID 1224886); note: top concentration of the series differs between compounds; nearly all actives have a fitted effect of over 50% in size
How it was run: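 Quantitative high-throughput screen of the Tox21 10K library in HEK293: cells and RealTime-Glo reagents plated together, compound added at 5 h, luminescence monitored through 40 h at 37 C.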

[12] = qHTS RealTime-Glo MT Cell Viability Assay in HEK293 cells - 8 hour (AID 1224887); note: top concentration of the series differs between compounds; nearly all actives have a fitted effect of over 50% in size
How it was run: as §1

[13] = A CellTox Green Cytotoxicity Assay to monitor cytotoxicity in HEK293 cells - 16 hour (AID 1224888); note: nearly all actives have a fitted effect of over 35% in size
How it was run: as §2

[14] = qHTS RealTime-Glo MT Cell Viability Assay in HepG2 cells - 0 hour (AID 1224889); note: nearly all actives have a fitted effect of over 50% in size
How it was run: as §4

[15] = A CellTox Green Cytotoxicity Assay to monitor cytotoxicity in HepG2 cells - 8 hour (AID 1224890); note: nearly all actives have a fitted effect of over 45% in size
How it was run: as §3

[16] = qHTS assay to identify small molecule antagonists of the estrogen receptor alpha (ER-alpha) signaling pathway using the BG1 cell line in the presence of 0.1 nM 17-beta-estradiol - cell viability counter screen (AID 1259241); note: nearly all actives have a fitted effect of over 40% in size
How it was run: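 VM7Luc4E2 cells (endogenous full-length ER-alpha, 4xERE-luciferase), cultured 5 days in charcoal-stripped serum, exposed to compounds with 0.1 nM 17beta-estradiol (final) for 22 hr at 37C. Viability read in same wells as live-cell protease fluorescence after 30 min.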

[17] = qHTS assay to identify small molecule antagonists of the androgen receptor (AR) signaling pathway using the MDA cell line in the presence of 0.5 nM R1881 - cell viability counter screen (AID 1259242); note: nearly all actives have a fitted effect of over 45% in size
How it was run: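 R1881 at 0.5 nM final stimulated MDA-kb2 cells during 16 hr compound treatment at 37C. Cytotoxicity read: CellTiter-Fluor fluorescence after 30 min.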

[18] = qHTS RealTime-Glo MT Cell Viability Assay in HepG2 cells - 16 hour (AID 1224885); note: nearly all actives have a fitted effect of over 50% in size
How it was run: as §4

[19] = qHTS RealTime-Glo MT Cell Viability Assay in HEK293 cells - 0 hour (AID 1224880)
How it was run: as §1

[20] = target: Androgen receptor (Homo sapiens) (UniProt P10275); test: qHTS assay to identify small molecule antagonists of the androgen receptor (AR) signaling pathway using the MDA cell line in the presence of 0.5 nM R1881 (AID 1259243); note: nearly all actives have a fitted effect of over 50% in size
How it was run: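 We exposed MDA-kb2 cells to compounds under 0.5 nM R1881 stimulation for 16 hr at 37C and quantified MMTV-driven luciferase by luminescence.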
% is set by controls: 0 for no effect and ±100 for the full control effect.

Sequence of Androgen receptor (Homo sapiens) (P10275 whole entry, looked up): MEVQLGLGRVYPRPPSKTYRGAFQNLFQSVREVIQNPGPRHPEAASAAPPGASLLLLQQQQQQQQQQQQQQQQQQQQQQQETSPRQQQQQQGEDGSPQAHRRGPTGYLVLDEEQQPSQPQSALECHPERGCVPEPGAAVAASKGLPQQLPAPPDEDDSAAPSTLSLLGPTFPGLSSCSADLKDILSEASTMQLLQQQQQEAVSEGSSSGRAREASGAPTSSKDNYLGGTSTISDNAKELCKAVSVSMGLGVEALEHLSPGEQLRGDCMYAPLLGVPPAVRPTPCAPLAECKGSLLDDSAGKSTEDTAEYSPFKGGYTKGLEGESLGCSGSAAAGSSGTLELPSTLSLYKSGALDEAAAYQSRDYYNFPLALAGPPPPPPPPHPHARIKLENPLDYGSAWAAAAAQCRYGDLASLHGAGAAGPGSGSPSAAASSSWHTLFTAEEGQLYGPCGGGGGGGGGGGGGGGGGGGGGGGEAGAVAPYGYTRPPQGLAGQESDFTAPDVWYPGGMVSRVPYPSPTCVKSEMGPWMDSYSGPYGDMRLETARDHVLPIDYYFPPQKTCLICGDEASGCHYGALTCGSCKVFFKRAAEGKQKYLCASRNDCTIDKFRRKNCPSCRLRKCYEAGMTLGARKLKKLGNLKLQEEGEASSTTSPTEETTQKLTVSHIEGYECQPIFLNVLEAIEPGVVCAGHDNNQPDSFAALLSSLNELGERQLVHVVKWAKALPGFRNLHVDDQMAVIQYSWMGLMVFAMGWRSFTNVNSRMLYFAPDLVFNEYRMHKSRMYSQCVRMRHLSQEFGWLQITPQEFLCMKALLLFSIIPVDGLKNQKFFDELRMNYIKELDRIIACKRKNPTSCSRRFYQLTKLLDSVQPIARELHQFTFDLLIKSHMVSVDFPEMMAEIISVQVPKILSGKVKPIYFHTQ

O=[N+]([O-])c1ccc([As](=O)(O)O)cc1
inactive: max response [1] 0.69% and 11.7% | Potency [2] | Potency [3] | outcome [4] | Potency [5] | Potency [6] | Potency [7] | Potency [8] | Potency [9] | Potency [10] | Potency [11] | outcome [12] | Potency [13] | outcome [14] | Potency [15] | Potency [16] | outcome [17]

COC(=O)c1ccccc1C(=O)OC
inactive: max response [1] -6.01% and 4.81% | Potency [2] | Potency [3] | outcome [4] | Potency [5] | Potency [6] | Potency [7] | Potency [8] | Potency [10] | outcome [18] | Potency [11] | outcome [12] | Potency [13] | outcome [14] | Potency [16] | outcome [17]

NCCc1ccc(O)cc1
inactive: max response [1] -18.4% and 1.96% | Potency [2] | Potency [3] | Potency [5] | Potency [6] | outcome [19] | Potency [7] | Potency [8] | Potency [9] | Potency [10] | outcome [18] | Potency [11] | outcome [12] | Potency [13] | outcome [14] | Potency [16] | outcome [17]

CC(=O)C=C(C)C
inactive: max response [1] 1.7% and 8.25% | Potency [2] | Potency [3] | outcome [4] | Potency [5] | Potency [6] | Potency [7] | Potency [8] | Potency [9] | Potency [10] | outcome [18] | Potency [11] | outcome [12] | Potency [13] | outcome [14] | Potency [15] | Potency [16] | outcome [17]

CC(C)(Cl)Cl
inactive: max response [1] 0.337% and 2.87% | Potency [2] | Potency [3] | Potency [5] | Potency [6] | outcome [19] | Potency [7] | Potency [8] | Potency [9] | Potency [10] | outcome [18] | Potency [11] | outcome [12] | outcome [14] | Potency [15] | Potency [16] | outcome [17]

c1ccc2c(c1)oc1ccccc12
inactive: max response [1] -5.88% and -12.6% | Potency [2] | Potency [3] | outcome [4] | Potency [5] | outcome [19] | Potency [7] | Potency [8] | Potency [10] | Potency [11] | outcome [12] | Potency [13] | outcome [14] | Potency [15] | Potency [16] | outcome [17]

CC(C#N)CCC#N (centres undefined)
inactive: max response [1] 6.71% and -8.28% | Potency [2] | Potency [3] | Potency [5] | Potency [6] | outcome [19] | Potency [7] | Potency [8] | Potency [9] | Potency [10] | outcome [18] | Potency [11] | outcome [12] | Potency [13] | outcome [14] | Potency [15] | Potency [16] | outcome [17]

CCOC(=O)c1ccccc1C(=O)OCC
inactive: max response [1] 0.767% and 3.18% | Potency [2] | Potency [3] | outcome [4] | Potency [5] | Potency [6] | outcome [19] | Potency [7] | Potency [8] | Potency [10] | Potency [11] | outcome [12] | outcome [14] | Potency [15] | Potency [16] | outcome [17]

Clc1cccc(Cl)c1Cl
inactive: max response [1] 14.5% | Potency [2] | Potency [3] | Potency [5] | Potency [6] | outcome [19] | Potency [7] | Potency [8] | Potency [9] | Potency [10] | outcome [18] | Potency [11] | outcome [12] | outcome [14] | Potency [15] | Potency [16] | outcome [17]

Cc1cccc([N+](=O)[O-])c1
inactive: max response [1] 1.89% and 2.13% | Potency [2] | Potency [3] | Potency [5] | Potency [6] | outcome [19] | Potency [7] | Potency [8] | Potency [9] | Potency [10] | outcome [18] | Potency [11] | outcome [12] | Potency [13] | outcome [14] | Potency [15] | Potency [16] | outcome [17]

CCCCN(CC)C(=O)SCCC
inactive: max response [1] 0.284% | Potency [2] | Potency [3] | outcome [4] | Potency [5] | Potency [6] | Potency [7] | Potency [8] | Potency [9] | Potency [10] | outcome [18] | Potency [11] | outcome [12] | outcome [14] | Potency [16] | outcome [17] | Potency [20]

O=c1n(Cl)c(=O)n(Cl)c(=O)n1Cl
inactive: max response [1] 1.37% and 3.54% | Potency [2] | Potency [3] | outcome [4] | Potency [5] | Potency [6] | outcome [19] | Potency [7] | Potency [8] | Potency [10] | Potency [11] | outcome [12] | Potency [13] | outcome [14] | Potency [15] | Potency [16] | outcome [17]
